{"source": "the supplement of paper PMC6555819", "data": [{"tested_on": "RARa homodimer (NR concentration 270 nM)", "assay": "PBM binding z-score (relative to random genomic background probes); higher = stronger binding; sequences stand for … in GC…GCGATTGACAGCGTAGAATGAAGG", "procedure,_shortened": "(§1)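 Binding z-scores were set against random background probes. The data came from custom Agilent 4×180K protein-binding microarrays carrying double-stranded probes with 34-nt variable regions, incubated 1 h with ligand-free nuclear receptor dimers. Partner-specific antibodies detected binding, and scanned fluorescence was regression-normalized.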", "values": [{"sequence": "ATCTCTAGGTAAGACTCAGTTCATTGAAGAACGC", "PBM binding z-score": 1.62}, {"sequence": "CCTTACGGGTGAAGGTTATAGCACGGGTGGTACG", "PBM binding z-score": 0.409}, {"sequence": "ACCTCTAGGTAAAAGTTCAGTGAATCCCGAGGAT", "PBM binding z-score": 0.0645}, {"sequence": "CGTCAAAGTTCAACTAAGGTGACGTAAAGCACGC", "PBM binding z-score": 1.76}, {"sequence": "CATACTGGGCCATCAGGTCATTGATATCAACGTT", "PBM binding z-score": 0.345}, {"sequence": "CCGACTGGGGCATAAGGTTACAATAAGCCAGCCC", "PBM binding z-score": -0.0919}, {"sequence": "CGAACTAGGTCAGAACAGGACAGTGCAGGATGAT", "PBM binding z-score": 0.221}, {"sequence": "CAAACTTGGTCAAAGGTCAAAGTCGAGCCAACCA", "PBM binding z-score": 1.5}, {"sequence": "TCATATAGGCAAATGCTAGGTGAAAGTCCGATCT", "PBM binding z-score": 0.507}, {"sequence": "ATCTCTATGTAAAGATAGTTCAGTGAATGCAAAT", "PBM binding z-score": 0.866}, {"sequence": "GTACCAAGGAGAATAGGTCGTTGATGAGTAGGCG", "PBM binding z-score": 0.574}, {"sequence": "TATACAGGGCCAAAGGCCAGAGTACGAATGTCGA", "PBM binding z-score": -0.305}, {"sequence": "GCTGCTAGGTCAGGTTGCTCAGCTAACGGGTACG", "PBM binding z-score": -0.624}, {"sequence": "AGTCAAAGTTCAGGGCGAGGTAACGTAAAGCACG", "PBM binding z-score": 1.23}, {"sequence": "ACCTACGGGTCAACGAGGTTATAGCACGCGTATA", "PBM binding z-score": 0.837}, {"sequence": "TCTGCTAAGTCAGTTGGTCAGCTAACGAGCTGCC", "PBM binding z-score": -1.36}, {"sequence": "TATCCTAGGTCATGGGCCAGTATACCACGCGAAC", "PBM binding z-score": 1.01}]}, {"tested_on": "RARb:RXRa (NR concentration 270 nM, RXRa partner concentration 90 nM)", "assay": "PBM binding z-score (relative to random genomic background probes); higher = stronger binding; sequences stand for … in GC…GCGATTGACAGCGTAGAATGAAGG", "procedure,_shortened": "as §1", "values": [{"sequence": "TCATCTAGGTAATACAGGTGAAAGTCGGCATCTA", "PBM binding z-score": 0.575}, {"sequence": "CGTCCAAGGTCAGAAGGTCAGTGAAAGCGACGTG", "PBM binding z-score": 5.45}, {"sequence": "CATACAGGGTCAGCTAAGCCAGAGTAGGGACGGC", "PBM binding z-score": 3.9}, {"sequence": "TATACAGGGTCAGAGGCCAGAGTACGAATGTCGA", "PBM binding z-score": 3.72}, {"sequence": "GGATCGAGGGCATTCGAGTTGATAGCATGGCGAT", "PBM binding z-score": 1.83}, {"sequence": "ACTAGTTGGTCAGCTGTGGTCACACACAATTCGG", "PBM binding z-score": 1.23}, {"sequence": "TCGAGTAGGTTAGGGGCACTCAGAATGGCGTCGA", "PBM binding z-score": 0.927}, {"sequence": "CCTAGAAGGCCAATCTGGGTCACTCAAGGCTTGA", "PBM binding z-score": 2.4}, {"sequence": "ACTTACGAGTCAACGAGGTTATAGCACGCGTATA", "PBM binding z-score": 0.738}, {"sequence": "TAGCCTAGGTCATGGGCTAGTATACCACGCGAAC", "PBM binding z-score": 3.86}, {"sequence": "TCTGCTAGGTCAACGATGGTCATCTAATCTGCTA", "PBM binding z-score": 4.09}, {"sequence": "TCTATTAGCTGATTAGGGCAACCGAAACAGCGGA", "PBM binding z-score": 0.444}, {"sequence": "CTCGAAAGGTGGGTTGAGGTGAGTATACGGATAA", "PBM binding z-score": 0.866}, {"sequence": "CGTCCAAGGTCATAGGAAGTCAGTGAAGACAGAT", "PBM binding z-score": 4.81}, {"sequence": "ATCTATAGGTAACAAGTTCAGTGAAAGAGAGGAC", "PBM binding z-score": 1.72}, {"sequence": "TCGTGTAGATCAAGCAGGTTAAGAAAGCCTGAGT", "PBM binding z-score": 0.0461}, {"sequence": "CCTGGGAGGACAACAGGAGGTCAGAGCTGCCAGA", "PBM binding z-score": 2.95}, {"sequence": "AGAATGAGGGTATACGTAGATCAGGGAAGAAAGT", "PBM binding z-score": 0.267}, {"sequence": "AATACAGGGTCACTAGGCTAGAGTAGGTACGAAT", "PBM binding z-score": 4.28}, {"sequence": "TCGAGTAGGTTACTAATGGGGCATTCAGCTTTCT", "PBM binding z-score": 0.494}, {"sequence": "GTACCAACGTGAATAGGTCGTTGATGAGTAGGCG", "PBM binding z-score": -0.00783}, {"sequence": "CCTACTGGGCCATCAGGTTATTGATATCAACGTT", "PBM binding z-score": 0.589}, {"sequence": "ATCTCTAGGTAAGACTCAGTTCATTGAAGAACGC", "PBM binding z-score": 0.694}, {"sequence": "CCTTACGGGTGAAGGTTATAGCACGGGTGGTACG", "PBM binding z-score": 1.31}, {"sequence": "ACCTCTAGGTAAAAGTTCAGTGAATCCCGAGGAT", "PBM binding z-score": 2.08}, {"sequence": "CGTCAAAGTTCAACTAAGGTGACGTAAAGCACGC", "PBM binding z-score": 5.17}, {"sequence": "CATACTGGGCCATCAGGTCATTGATATCAACGTT", "PBM binding z-score": 2.25}, {"sequence": "CCGACTGGGGCATAAGGTTACAATAAGCCAGCCC", "PBM binding z-score": 1.58}, {"sequence": "CGAACTAGGTCAGAACAGGACAGTGCAGGATGAT", "PBM binding z-score": 2.96}, {"sequence": "CAAACTTGGTCAAAGGTCAAAGTCGAGCCAACCA", "PBM binding z-score": 5.11}, {"sequence": "TCATATAGGCAAATGCTAGGTGAAAGTCCGATCT", "PBM binding z-score": 0.0925}, {"sequence": "ATCTCTATGTAAAGATAGTTCAGTGAATGCAAAT", "PBM binding z-score": 0.242}, {"sequence": "GTACCAAGGAGAATAGGTCGTTGATGAGTAGGCG", "PBM binding z-score": 0.136}, {"sequence": "TATACAGGGCCAAAGGCCAGAGTACGAATGTCGA", "PBM binding z-score": 1.53}, {"sequence": "GCTGCTAGGTCAGGTTGCTCAGCTAACGGGTACG", "PBM binding z-score": 3.17}, {"sequence": "AGTCAAAGTTCAGGGCGAGGTAACGTAAAGCACG", "PBM binding z-score": 4.49}, {"sequence": "ACCTACGGGTCAACGAGGTTATAGCACGCGTATA", "PBM binding z-score": 4.05}, {"sequence": "TCTGCTAAGTCAGTTGGTCAGCTAACGAGCTGCC", "PBM binding z-score": 0.0945}, {"sequence": "TATCCTAGGTCATGGGCCAGTATACCACGCGAAC", "PBM binding z-score": 4.06}]}]}
